Measured values published in PubChem BioAssay (NCATS).
Results filed as inconclusive are left out. Active and inactive are the calls of the source. Calls come from the whole dose curve; as a rule, active = well fitted inhibition curve with a large enough effect; inconclusive = small, poorly fitted or top-dose-only effect; inactive = flat fitted curve, though single readings scatter. Where a SMILES comes first, the peptide text is derived from it. [ ]: non-standard residue; d: D form.

What was measured:
Experiment in all cases: Cytotoxic Profiling of Annotated Libraries Using Quantitative High-Throughput Screening (AID 1296008); note: nearly all actives have a fitted effect of over 60% in size
Settings in all cases: Five cell lines viability, CellTiter-Glo ATP luminescence, 48-72 h; max response: stronger effect = lower value
[1] = system: CRL-7250
How it was run: (§1)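 Cytotoxicity was measured as CellTiter-Glo ATP luminescence, read after 10 min at room temperature. Compound treatment of the cells lasted 48 or 72 hr at 37 degrees Celsius in a qHTS format.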

[2] = system: HEK293
How it was run: as §1

[3] = system: HaCat
How it was run: as §1

Measured: max response
% is set by controls: 0 for no effect and ±100 for the full control effect.

C[C@@H]1C(=O)O[C@H]2CC34[C@H]5C[C@@H](C(C)(C)C)C36[C@@H](OC(=O)[C@@H]6O)O[C@@]4(C(=O)O5)[C@]21O (stereo partly specified)
inactive: [1] 3.21% | [2] | [3] -17.8%

C=CC1(C)CC(OC(=O)C(=C)C(O)COC(C)=O)C(C(=C)C(=O)OC)C(O)C1C(=C)CO (stereo unspecified)
inactive: [1] | [2] | [3] -1.47%

Cc1cc(O)c(C(C)C)cc1O[C@@H]1O[C@H](CO)[C@@H](O)[C@H](O)[C@H]1O
inactive: [1] -11.2% | [2] | [3]

COC(=O)C1C(CC(C)=O)C=CC(O)C12Oc1cc(C)cc(O)c1C2=O (stereo unspecified)
inactive: [1] -4.03% | [2] | [3]

C=CCc1ccc(O[C@@H]2O[C@H](CO[C@@H]3O[C@H](CO)[C@@H](O)[C@H](O)[C@H]3O)[C@@H](O)[C@H](O)[C@H]2O)c(O)c1
inactive: [1] -24.9% | [2] | [3] -10.9%

COC1C=C([C@@H]2CC=C3[C@@]4(C)C(CC[C@]32C)[C@@]2(C)C=CC(=O)C(C)(C)C2C[C@H]4OC(C)=O)C(=O)O1 (stereo partly specified)
inactive: all assays above

C=C1CC[C@H]2[C@@](C)(CCC[C@@]2(C)C(=O)O)[C@@H]1CCC(C)CCO (stereo partly specified)
inactive: [1] -8.65% | [2] | [3] 1.39%

Cc1c(CN(C)C(=O)/C=C/c2cnc3c(c2)CCC(=O)N3)oc2ccccc12
inactive: [1] | [2] | [3] 1.29%

OC[C@H]1O[C@@H](Oc2ccc3c(c2)OC[C@H]2c4cc5c(cc4O[C@@H]32)OCO5)[C@H](O)[C@@H](O)[C@@H]1O
inactive: [1] -1.83% | [2] | [3]

CC(C)(O)C1=CCC23COC(C2)C(O)(C(=O)O)CCC13 (stereo unspecified)
inactive: all assays above

COc1ccc(C(OC2OC(CO)C(O)C(O)C2O)C(C)O)cc1 (stereo unspecified)
inactive: [1] -9.11% | [2] | [3]

C=C/C=C/[C@@H]1OC[C@H](/C=C/C=C/C)[C@H]1O
inactive: [1] -3.1% | [2] | [3] -9.46%

COC1C2=C(COC2=O)C2(C)CCCC(C)(CO)C2C1OC(=O)c1ccccc1 (stereo unspecified)
inactive: [1] | [2] | [3] -2.64%

CC1CCC2(C(=O)OC3OC(COC4OC(CO)C(O)C(O)C4O)C(O)C(O)C3O)CCC3(C)C(=CCC4C5(C)CCC(O)C(C)(C(=O)O)C5CCC43C)C2C1(C)O (stereo unspecified)
inactive: [1] | [2] | [3] -9.13%

CC(/C=C/C1(O)C2(C)COC1(C)CC(=O)C2)O[C@@H]1O[C@H](CO)[C@@H](O)[C@H](O)[C@H]1O (stereo partly specified)
inactive: [1] -2.92% | [2] | [3] 3.45%

CC(=O)O[C@@H]1[C@H](O[C@@H]2O[C@H](CO)[C@@H](O)[C@H](O)[C@H]2O)[C@@H](O[C@@H]2O[C@@H](C)[C@H](O)[C@@H](O[C@@H]3O[C@H](CO)[C@@H](O)[C@H](O)[C@H]3O)[C@H]2O)[C@H](OC(=O)C23CCC4(C)C(=CCC5C6(C)CC(O)C(O[C@@H]7O[C@H](C(=O)O)[C@@H](O)[C@H](O)[C@H]7O)C(C)(C(=O)O)C6CCC54C)C2CC(C)(C)CC3O)O[C@@H]1C (stereo partly specified)
inactive: [1] -7.88% | [2] | [3]

OC[C@H]1O[C@@H](Oc2cc(O)cc(/C=C/c3ccc(O)cc3)c2)[C@H](O)[C@@H](O)[C@@H]1O
inactive: all assays above

CC(=O)N[C@H](Cc1ccc(O)cc1)C(=O)N[C@H](CCCN=C(N)N)C(=O)N[C@H](Cc1ccccc1)C(N)=O (Ac-[dY]-[dR]-[dF]-NH2)
inactive: [1] -2.02% | [2] | [3] -6.09%

COc1cc(/C=C/C(=O)OC[C@H]2O[C@H](O[C@]3(CO)O[C@H](CO)[C@@H](O)[C@@H]3O)[C@H](O)[C@@H](O)[C@@H]2O)cc(OC)c1O
inactive: [1] 0.115% | [2] | [3]

CC1(C(=O)O)CCCC2(C)C1CCC13CC(CCC21)C1(CO)OC31 (stereo unspecified)
inactive: [1] -3.21% | [2] | [3]

COc1c2c(c(C)c3c1C(=O)OC3)OC1(C)CC(O)C3(O)C(C)(C)OC(=O)CCC3(C)C1C2 (stereo unspecified)
inactive: [1] -8.09% | [2] | [3]

CC(C)CC(=O)O[C@@H]1OC=C(CO[C@@H]2O[C@H](CO[C@@H]3O[C@H](CO)[C@@H](O)[C@H](O)[C@H]3O)[C@@H](O)[C@H](O)[C@H]2O)[C@H]2C[C@H](O)[C@@H](CO)[C@@H]12
inactive: [1] 4.5% | [2] | [3]
